The structures appear in SMILES notation. Records with an inconclusive call do not appear. The source made the active and inactive calls. The calls were made as follows: active = hit-call score of the fitted dose curve at least 0.9, where 1 is the maximum; inconclusive = response in the unintended direction; inactive = score below 0.9.

The values below come from PubChem BioAssay (EPA / NIEHS).

Chain of Cytochrome P450 3A4 (Homo sapiens) (P08684 whole entry, looked up): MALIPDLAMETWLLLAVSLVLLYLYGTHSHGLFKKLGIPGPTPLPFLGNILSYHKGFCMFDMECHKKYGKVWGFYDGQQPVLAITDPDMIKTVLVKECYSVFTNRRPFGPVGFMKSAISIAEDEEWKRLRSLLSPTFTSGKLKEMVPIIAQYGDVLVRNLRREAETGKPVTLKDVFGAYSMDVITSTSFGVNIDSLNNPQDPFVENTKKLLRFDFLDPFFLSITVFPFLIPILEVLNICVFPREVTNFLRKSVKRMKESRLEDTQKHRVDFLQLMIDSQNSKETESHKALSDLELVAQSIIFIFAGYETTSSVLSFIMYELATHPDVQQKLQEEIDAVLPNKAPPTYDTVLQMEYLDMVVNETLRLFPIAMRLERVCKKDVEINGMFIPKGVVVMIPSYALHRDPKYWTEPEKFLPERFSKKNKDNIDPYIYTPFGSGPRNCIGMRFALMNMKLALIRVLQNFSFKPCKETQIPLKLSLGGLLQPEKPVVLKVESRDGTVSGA

Read-out in the experiment: Cytochrome P450 3A4 (Homo sapiens) (UniProt P08684)
Briefly: CLD_CYP3A4_48hr: CellzDirect (CLD) Gene Expression Assay for xenobiotic metabolism (CYP3A4) at 48 hours (AID 2283698). The procedure: CLD_48hr is a cell-based, multiplexed-readout assay that uses hepatocyte, a human liver primary cell, with measurements taken at 48 hours after chemical dosing in a 96-well plate.CLD_CYP3A4_48hr is one of 16 assay component(s) measured or calculated from the CLD_48hr assay. It is designed to make measurements of mRNA induction, a form of inducible reporter, as detected with chemiluminescence signals by Quantitative Nuclease Protection Assay (qNPA) technology.Data from the assay component CLD_CYP3A4_48hr was analyzed at the endpoint, CLD_CYP3A4_48hr, in the positive analysis fitting direction relative to DMSO as the negative control and baseline of activity. Using a type of inducible reporter, gain-of-signal activity can be used to understand changes in the reporter gene as they relate to the gene CYP3A4. Furthermore, this assay endpoint can be referred to as a primary readout. To generalize the intended target to other relatable targets, this assay endpoint is annotated to the cyp intended target family, where subfamily is xenobiotic metabolism.
Human hepatocyte cultures were treated daily for two consecutive days with fresh dosing solutions containing appropriate concentrations of the 320 ToxCast chemicals (chemical identities were blinded to CellzDirect and other ToxCast collaborators), vehicle control (0.2% DMSO), and positive control inducers as summarized in Table 1. Due to the large number of treatment groups and chemicals examined, the ToxCast chemicals were divided into two groups (spanning two independent cultures of hepatocytes from separate donor preparations (Hu778: ToxCast plates 1 and 2; Hu776: ToxCast plates 3 and 4). Each preparation of human hepatocyte cultures was treated with respective vehicle control, medium only control, set of six positive controls/reference chemicals for the five hepatic receptor pathways, and a subset of eight of the ToxCast chemicals (indoxacarb, pyrithiobac-sodium, norflurazon, cyhalofop-butyl, methomyl, thiram, acetochlor, and propiconazole). These replicate data, coupled with internal replicates designed within the blinded ToxCast chemical library, provided additional data to evaluate interindividual differences between hepatocyte preparations and their potential impact on chemical profiles.Cell morphology and integrity were evaluated using phase-contrast microscopy as an indicator of hepatocyte cell health (Tyson & Green, 1987). Cultures for each treatment group (i.e., media, vehicle [0.2% DMSO], positive control inducers [multiple concentrations], and the ToxCast chemicals [multiple concentrations]) were observed and cell morphology was assessed relative to vehicle control cultures at each harvest time point (0, 6, 24, or 48 h). […] Images were evaluated at the conclusion of the study to assess changes in cell integrity and account for the effects of chemical exposure on uncharacteristic changes in concentration-dependent gene expression profiles. The results from these determinations of apparent cytotoxicity were annotated (yes/no) alongside the corresponding qNPA data for reference.At the conclusion of each treatment period, hepatocyte cultures (96-well) were washed with 1 volume of HBSS, lysed by addition of 25 ul ArrayPlate lysis buffer (HTG, Tucson, AZ), and 70 ul/well of Denaturation Oil, denatured by incubation at 95C for 10 min, and frozen at approximately -70C until analysis by nuclease protection assay (qNPA) (Roberts et al., 2007). For qNPA analysis, cell lysates were thawed at 50C for approximately 30 min, qNPA probes were added, and samples were incubated at 95C for 10 min to begin the detection process by denaturing the target RNA, dissociating the duplexes and secondary structure hybridization. At the conclusion of the hybridization period, S1 nuclease reagent was added to each sample to digest all nonprotected nucleotides at 50C for 60-90 min. […]
With `COP(=O)(OC)OC=C(Cl)Cl`, the call was inactive.
`CNC(=O)/C=C(\C)OP(=O)(OC)OC`: the AC50 is 1.9 µM (active).
In the case of `Oc1cc(Cl)ccc1Oc1ccc(Cl)cc1Cl`, the result was inactive.
With `Clc1ccccc1-c1nnc(-c2ccccc2Cl)nn1`, the AC50 is 6.89 µM (active).
`CCOCN(C(=O)CCl)c1c(C)cccc1CC`: the AC50 is 2.16 µM (active).
Still for that read-out and setting: to `COP(=S)(OC)Oc1ccc([N+](=O)[O-])cc1` belongs 8.47 µM (active); to `CCC(C)(C)C(=O)OC1=C(c2ccc(Cl)cc2Cl)C(=O)OC12CCCCC2`, 34.8 µM (active); to `CC1(C)C(C=C(Cl)Cl)C1C(=O)OC(C#N)c1ccc(F)c(Oc2ccccc2)c1` (stereo unspecified), 6.91 µM (active).
Turning to `COP(=S)(OC)Oc1ccc(SC)c(C)c1`, the result was inactive.
Regarding `C[C@H]1[C@H](c2ccc(Cl)cc2)SC(=O)N1C(=O)NC1CCCCC1`, the half-maximal activity concentration (AC50) was 1.97 µM (active).
Same read-out and setting: the same measure for `N#Cc1c(Cl)c(Cl)c(Cl)c(C#N)c1Cl`: 0.000914 µM (active).
In the case of `O=C(O)COc1ccc(Cl)cc1Cl`, the call was inactive.
Turning to `CCCN(CCOc1c(Cl)cc(Cl)cc1Cl)C(=O)n1ccnc1`, the half-maximal activity concentration (AC50) was 0.432 µM (active).
On the same count and under the same terms, the same measure for `O=S1OCC2C(CO1)C1(Cl)C(Cl)=C(Cl)C2(Cl)C1(Cl)Cl` (stereo unspecified): 9.22 µM (active); for `CCC(C)(NC(=O)c1cc(Cl)c(C)c(Cl)c1)C(=O)CCl` (stereo unspecified): 2.52 µM (active).
In the case of `Cc1[nH]c(=O)n(C(C)(C)C)c(=O)c1Cl`, the molecule was called inactive.
As to `O=S(=O)(O)C(F)(F)C(F)(F)C(F)(F)C(F)(F)C(F)(F)C(F)(F)C(F)(F)C(F)(F)F`, the result was inactive.
Regarding `CC(C)OC(=O)Nc1cccc(Cl)c1`, the concentration at half-maximal activity (AC50) was 36.3 µM (active).
Turning to `CCS(=O)(=O)c1cccnc1S(=O)(=O)NC(=O)Nc1nc(OC)cc(OC)n1`, the half-maximal activity concentration (AC50) is 20 µM (active).
As to `CCOC1Oc2ccc(OS(C)(=O)=O)cc2C1(C)C` (stereo unspecified), the half-maximal activity concentration (AC50) is 5.87 µM (active).
Same read-out and setting: the same measure for `CNC(=O)Oc1ccccc1OC(C)C`: 3.99 µM (active).
Regarding `O=C(Nc1ccccc1)Nc1cnns1`, the result was inactive.
For the molecule `CC(C)N(C(=O)COc1nnc(C(F)(F)F)s1)c1ccc(F)cc1`, the AC50 was 5.1 µM (active).
Still for that read-out and setting: the same measure for `C#CCN1C(=O)COc2cc(F)c(N3C(=O)C4=C(CCCC4)C3=O)cc21`: 4.94 µM (active); for `CCC(C)Nc1c([N+](=O)[O-])cc(C(C)(C)C)cc1[N+](=O)[O-]` (stereo unspecified): 2.7 µM (active); for `CCc1ccc(C(=O)NN(C(=O)c2cc(C)cc(C)c2)C(C)(C)C)cc1`: 2.15 µM (active).
For `CC(C)(C)C(O)/C(=C\c1ccc(Cl)cc1Cl)n1cncn1` (stereo unspecified), the concentration at half-maximal activity (AC50) was 1.9 µM (active).
Still for that read-out and setting: to `O=C(O)C(F)(F)C(F)(F)C(F)(F)C(F)(F)C(F)(F)C(F)(F)C(F)(F)F` belongs 3.97 µM (active).
With `O=C(NC(=O)c1c(F)cccc1F)Nc1ccc(OC(F)(F)C(F)OC(F)(F)F)c(Cl)c1` (stereo unspecified), the call was inactive.
As to `CCN(CC)C(=O)SCc1ccc(Cl)cc1`, the half-maximal activity concentration (AC50) is 20 µM (active).
Take `O=[N+]([O-])c1c(Cl)c(Cl)c(Cl)c(Cl)c1Cl`: the concentration at half-maximal activity (AC50) is 3.39 µM (active).
In the case of `O=[N+]([O-])/N=C1\NCCN1Cc1ccc(Cl)nc1`, the molecule was called inactive.
Consider `CCCN(CCC)c1c([N+](=O)[O-])cc(C(F)(F)F)cc1[N+](=O)[O-]`, for which the concentration at half-maximal activity (AC50) is 8.57 µM (active).
Consider `CCOc1nc(NC)nc(NC(=O)NS(=O)(=O)c2ccccc2C(=O)OC)n1`, for which the outcome was inactive.
For the molecule `COC(=O)c1ccccc1S(=O)(=O)NC(=O)Nc1nc(C)nc(OC)n1`, the outcome was inactive.
For `CC1(c2ccc(Oc3ccccc3)cc2)OC(=O)N(Nc2ccccc2)C1=O` (stereo unspecified), the call was inactive.
